Reference: PubChem BioAssay (NCATS)
Inconclusive results are not listed. Activity calls are given as the source filed them. The call rests on the fitted dose curve; in most records, active means well fitted curve in the direction sought with a large enough effect; inconclusive means small, poorly fitted or top-dose-only effect, or another doubt; inactive means no such curve, though single readings can be large; an effect the other way counts as inactive or inconclusive. *1 amine or outer side, *2 acyl side, *3 side chain or, on linkers, in order; H or OH if unused. Where a SMILES comes first, the peptide text is derived from it. [ ]: non-standard residue; d: D form. X13 = O=C(C(CC(O)CO)O[*:1])[*:2]; NMeV = CN[CH](C(=O)O)C(C)C; NMeA = CN[CH](C)C(=O)O; βAla = NCCC(=O)O

Assays:
HACAT = assay: qHTS assay to identify novel small-molecules to repurpose for Merkel cell carcinoma treatment (AID 1296009); details: MCC and control cell lines, CellTiter-Glo viability, 72 h; at 44.8 µM (top of the series) unless noted; further: nearly all actives have a fitted effect of over 60% in size
Method in brief: (§1)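 Cell viability measured by CellTiter-Glo following 72 hr compound treatment at 37 degree celsius, with NPC and MIPE libraries tested in 8- and 11-point concentration series.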

NIH3T3 = assay: as above; details: MCC and control cell lines, CellTiter-Glo viability, 72 h; at 44.8 µM (top of the series) unless noted
Method in brief: as §1

C33A = assay: Primary qHTS to identify gynecologic anti-cancer compounds using libraries of approved drugs and bioactive compounds (AID 1345084); details: Gynecologic cancer cell panel viability, ATPlite luminescence, 48 h; series mostly up to 57.5 µM; further: on the % scale 0 is the no-effect control and ±100 the full control effect; nearly all actives have a fitted effect of over 55% in size
Method in brief: (§2)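 48 h compound exposure at 37 C, 5% CO2; five-point qHTS. ATPlite luminescence readout of cell ATP.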

CAOV3 = assay: as above; details: Gynecologic cancer cell panel viability, ATPlite luminescence, 48 h; series mostly up to 57.5 µM
Method in brief: as §2

CASKI = assay: as above; details: Gynecologic cancer cell panel viability, ATPlite luminescence, 48 h; series mostly up to 57.5 µM
Method in brief: as §2

Es-2 = assay: as above; details: Gynecologic cancer cell panel viability, ATPlite luminescence, 48 h; series mostly up to 57.5 µM
Method in brief: as §2

HeLa = assay: as above; details: Gynecologic cancer cell panel viability, ATPlite luminescence, 48 h; series mostly up to 57.5 µM
Method in brief: as §2

Hek293T = assay: as above; details: Gynecologic cancer cell panel viability, ATPlite luminescence, 48 h, control line for the selectivity index; series mostly up to 57.5 µM
Method in brief: as §2

JEG-3 = assay: as above; details: Gynecologic cancer cell panel viability, ATPlite luminescence, 48 h; series mostly up to 57.5 µM
Method in brief: as §2

OV90 = assay: as above; details: Gynecologic cancer cell panel viability, ATPlite luminescence, 48 h; series mostly up to 57.5 µM
Method in brief: as §2

PA-1 = assay: as above; details: Gynecologic cancer cell panel viability, ATPlite luminescence, 48 h; series mostly up to 57.5 µM
Method in brief: as §2

SKOV3 = assay: as above; details: Gynecologic cancer cell panel viability, ATPlite luminescence, 48 h; series mostly up to 57.5 µM
Method in brief: as §2

Tov-21-G = assay: as above; details: Gynecologic cancer cell panel viability, ATPlite luminescence, 48 h; series mostly up to 57.5 µM
Method in brief: as §2

Tov112D = assay: as above; details: Gynecologic cancer cell panel viability, ATPlite luminescence, 48 h; series mostly up to 57.5 µM
Method in brief: as §2

CCC(C)C1NC(=O)C2CCCN2C(=O)C(CC(O)CO)OC(=O)CCNC(=O)C(C)N(C)C(=O)C(C(C)C)N(C)C1=O (centres undefined) (cyclo([X13]PI[NMeV][NMeA][βAla]); configuration not given here)
inactive: outcome (HACAT) inactive [at 17.4 µM] | outcome (NIH3T3) inactive [at 17.4 µM] | Potency (C33A) | Potency (CAOV3) | outcome (CASKI) | Potency (Es-2) | Potency (HeLa) | Potency (Hek293T) | Potency (JEG-3) | Potency (OV90) | Potency (PA-1) | Potency (SKOV3) | Potency (Tov-21-G) | Potency (Tov112D)

CC1=CC(=O)[C@]2(O[C@@H]3O[C@@H](C)[C@H](O)[C@@H](O)[C@H]3O)C=CO[C@@H](O[C@@H]3O[C@H](CO)[C@@H](O)[C@H](O)[C@H]3O)[C@H]12
inactive: outcome (HACAT) inactive [at 17.4 µM] | outcome (NIH3T3) inactive [at 17.4 µM] | Potency (C33A) | Potency (CAOV3) | outcome (CASKI) | Potency (Es-2) | Potency (HeLa) | Potency (Hek293T) | Potency (JEG-3) | Potency (OV90) | Potency (PA-1) | Potency (SKOV3) | Potency (Tov-21-G) | Potency (Tov112D)

O=C(O)CC1CCC(c2ccc(NC(=O)c3nnc(Nc4ccc(F)c(F)c4)o3)cc2)CC1 (centres undefined)
inactive: outcome (HACAT) | outcome (NIH3T3) | Potency (C33A) | Potency (CAOV3) | outcome (CASKI) | Potency (Es-2) | Potency (HeLa) | Potency (Hek293T) | Potency (JEG-3) | Potency (OV90) | Potency (PA-1) | Potency (SKOV3) | Potency (Tov-21-G) | Potency (Tov112D)

COC(=O)C1=COC(O[C@@H]2O[C@H](CO)[C@@H](O)[C@H](O)[C@H]2O)/C(=C\COC(=O)/C=C/c2ccccc2)C1CC(=O)OCCc1ccc(O)cc1 (some centres undefined)
inactive: outcome (HACAT) inactive [at 17.4 µM] | outcome (NIH3T3) inactive [at 17.4 µM] | Potency (C33A) | Potency (CAOV3) | outcome (CASKI) | Potency (Es-2) | Potency (HeLa) | Potency (Hek293T) | Potency (JEG-3) | Potency (OV90) | Potency (PA-1) | Potency (SKOV3) | Potency (Tov-21-G) | Potency (Tov112D)

CC1OC(OC2CCC3(C)C(CCC4(C)C3C=CC35OCC6(CCC(C)(C)CC63)CCC45C)C2(C)CO)C(OC2OC(CO)C(O)C(O)C2O)C(O)C1OC1OC(CO)C(O)C(O)C1O (centres undefined)
inactive: outcome (HACAT) inactive [at 9.27 µM] | outcome (NIH3T3) inactive [at 9.27 µM] | activity change, negative = cytotoxicity (C33A) 0.873% [at 11.6 µM] | activity change, negative = cytotoxicity (CAOV3) 14% [at 11.6 µM] | activity change, negative = cytotoxicity (CASKI) 3.54% [at 11.6 µM] | activity change, negative = cytotoxicity (Es-2) -0.667% [at 11.6 µM] | activity change, negative = cytotoxicity (HeLa) 5.87% [at 11.6 µM] | activity change, negative = cytotoxicity (Hek293T) 6.69% [at 11.6 µM] | activity change, negative = cytotoxicity (JEG-3) 8.45% [at 11.6 µM] | activity change, negative = cytotoxicity (OV90) -14.8% [at 11.6 µM] | activity change, negative = cytotoxicity (PA-1) 5.66% [at 11.6 µM] | activity change, negative = cytotoxicity (SKOV3) 6.92% [at 11.6 µM] | activity change, negative = cytotoxicity (Tov-21-G) 3.71% [at 11.6 µM] | activity change, negative = cytotoxicity (Tov112D) 11.6% [at 11.6 µM]

COc1cc(C2Oc3c(OC)cc(/C=C/C(=O)OC4CC(O)(C(=O)O)CC(O)C4O)cc3C2CO)ccc1O (centres undefined)
inactive: outcome (HACAT) inactive [at 17.4 µM] | outcome (NIH3T3) inactive [at 17.4 µM] | Potency (C33A) | Potency (CAOV3) | outcome (CASKI) | Potency (Es-2) | Potency (HeLa) | Potency (Hek293T) | Potency (JEG-3) | Potency (OV90) | Potency (PA-1) | Potency (SKOV3) | Potency (Tov-21-G) | Potency (Tov112D)

CC(=O)N[C@H](Cc1c[nH]c2ccccc12)C(=O)OCc1cc(C(F)(F)F)cc(C(F)(F)F)c1
inactive: outcome (HACAT) | outcome (NIH3T3) | Potency (C33A) | Potency (CAOV3) | outcome (CASKI) | Potency (Es-2) | Potency (HeLa) | Potency (Hek293T) | Potency (JEG-3) | Potency (OV90) | Potency (PA-1) | Potency (SKOV3) | Potency (Tov-21-G) | Potency (Tov112D)

O=C(O)c1cc(C(F)(F)F)ccc1N1CC[C@H](OCc2ccccn2)C1
inactive: outcome (HACAT) | outcome (NIH3T3) | Potency (C33A) | Potency (CAOV3) | outcome (CASKI) | Potency (Es-2) | Potency (HeLa) | Potency (Hek293T) | Potency (JEG-3) | Potency (OV90) | Potency (PA-1) | Potency (SKOV3) | Potency (Tov-21-G) | Potency (Tov112D)

CC(=O)c1ccc(O[C@@H]2OC[C@@H](O)[C@H](O)[C@H]2O[C@]2(CO)O[C@H](CO)[C@@H](O)[C@@H]2O)c(O)c1
inactive: outcome (HACAT) inactive [at 17.4 µM] | outcome (NIH3T3) inactive [at 17.4 µM] | Potency (C33A) | Potency (CAOV3) | outcome (CASKI) | Potency (Es-2) | Potency (HeLa) | Potency (Hek293T) | Potency (JEG-3) | Potency (OV90) | Potency (PA-1) | Potency (SKOV3) | Potency (Tov-21-G) | Potency (Tov112D)

COCCCc1sc(-c2ccccc2)nc1C(=O)Nc1ccccc1-c1nc2cc(CN3CCCC3)cnc2s1
inactive: outcome (HACAT) inactive [at 17.4 µM] | outcome (NIH3T3) inactive [at 17.4 µM] | Potency (C33A) | Potency (CAOV3) | outcome (CASKI) | Potency (Es-2) | Potency (HeLa) | Potency (Hek293T) | Potency (JEG-3) | Potency (OV90) | Potency (PA-1) | Potency (SKOV3) | Potency (Tov-21-G) | Potency (Tov112D)

COC1OC(OC)C(O)(CCC2(C)C(C)CCC3(C)C2CC(O)C(O)C32CO2)C1O (centres undefined)
inactive: outcome (HACAT) inactive [at 17.4 µM] | outcome (NIH3T3) inactive [at 17.4 µM] | Potency (C33A) | Potency (CAOV3) | outcome (CASKI) | Potency (Es-2) | Potency (HeLa) | Potency (Hek293T) | Potency (JEG-3) | Potency (OV90) | Potency (PA-1) | Potency (SKOV3) | Potency (Tov-21-G) | Potency (Tov112D)
